Data published in PubChem BioAssay AID778 (Sanford-Burnham Center for Chemical Genomics, 2007).
The whole screen tested about 96,000 compounds, of which about 20,000 (21%) were called active.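 How the source made its calls: active means CYP2C19 inhibition above a set limit at 5 µM in the primary screen (cut at about 50% in these data); inactive means the rest.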 Not all results are given here.

The compounds below were run against Cytochrome P450 2C19 (Homo sapiens) (UniProt P33261) (assay: blockers of cytochrome P450 2C19 activity – biochemical, luminescence, ADME assay, primary screen (AID 778;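 further: plate controls were negative control wells for no effect and 2.5 mM tranylcypromine positive control for full effect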)). Details: CYP2C19 Supersomes, luciferin-H EGE luminescence, 30 min; at 5 µM; active compounds read high.
Chain of Cytochrome P450 2C19 (Homo sapiens) (P33261 whole entry, looked up): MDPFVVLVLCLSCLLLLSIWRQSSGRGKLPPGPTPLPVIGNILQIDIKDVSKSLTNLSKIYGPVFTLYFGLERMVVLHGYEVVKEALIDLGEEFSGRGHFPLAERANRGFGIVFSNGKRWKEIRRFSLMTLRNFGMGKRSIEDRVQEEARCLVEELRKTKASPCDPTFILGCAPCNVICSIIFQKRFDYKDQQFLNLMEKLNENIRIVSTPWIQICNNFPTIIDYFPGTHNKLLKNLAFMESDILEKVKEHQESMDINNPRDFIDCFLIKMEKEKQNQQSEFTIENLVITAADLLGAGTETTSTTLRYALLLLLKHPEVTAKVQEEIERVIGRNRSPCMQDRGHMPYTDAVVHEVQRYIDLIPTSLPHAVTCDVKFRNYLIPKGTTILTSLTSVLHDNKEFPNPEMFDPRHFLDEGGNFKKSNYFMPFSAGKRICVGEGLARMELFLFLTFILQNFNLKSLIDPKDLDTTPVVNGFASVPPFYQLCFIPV
`Cn1c(NC(=O)c2ccco2)c(-c2ccccc2Cl)c(=O)c2ccccc21` was tested, and the inhibition was -6.5% (inactive). In the case of `Cc1cc(=O)n2nc(N3CCCC3C(=O)NCCCN3CC(C)CC(C)C3)sc2n1` (configuration not stated), the inhibition is reported as 2.4% (inactive). `Cc1cccc(CCNS(=O)(=O)c2ccc(S(=O)(=O)NC3CCCC3)cc2)c1` was tested, and the inhibition was 67.1% (active). `CC1(C)CC(O)C(CCC(O)c2ccccc2)C(C)(C)N1` (configuration not stated) was tested, and the inhibition was -6.9% (inactive). `COc1ccc(S(=O)(=O)Nc2ccc3c(c2)OCO3)cc1Cl` was tested, and the inhibition was 100% (active). In the case of `Cc1cc(NCc2ccco2)n2c(nc3ccccc32)c1C#N`, the inhibition is reported as 0.2% (inactive). For `CNC(=O)c1nnn(-c2ccccc2)c1C(=O)NC`, the inhibition was -4% (inactive). In the case of `CN1CCN(Cc2c(O)ccc3c2oc(=O)c2ccccc23)CC1`, the inhibition is reported as -0.1% (inactive). `COc1ccccc1N1CCN(C(=O)Cn2nnc(-c3cccs3)n2)CC1` was tested, and the inhibition was 46.2% (inactive). With `N#Cc1ccc(C(c2nnnn2CCc2ccccc2)N2CCCCCC2)cc1` (configuration not stated) the inhibition was 20.5% (inactive). For `COC(=O)[C@H](Cc1ccccc1)NC(=O)N1CC(C)OC(C)C1` (some centres not stated), the inhibition was 8.3% (inactive). With `COc1ccc(S(=O)(=O)N2CCCC(C(=O)N3CCN(C)CC3)C2)cc1C` (configuration not stated) the inhibition was 30% (inactive). `Oc1ccc(/C=N/NC2=NCCCCC2)c(O)c1` was tested, and the inhibition was 13.9% (inactive). `Cc1cc([N+](=O)[O-])c(-c2ccc(/C=N/n3cnnc3)o2)cc1Cl` was tested, and the inhibition was 63.7% (active). For `Cc1cc(C)nc(SCc2nnc(SCC(=O)OC3CCCCC3)o2)n1`, the inhibition was 32.2% (inactive). For `O=C(Cc1nn[nH]n1)NCCC1=CCCCC1`, the inhibition was -1.9% (inactive). `CCOCC(=O)Nc1cc(OC)c(Cl)cc1OC` was tested, and the inhibition was 29.8% (inactive). `CCS(=O)(=O)n1nc(-c2ccc(OC)cc2)nc1SC` was tested, and the inhibition was 46% (inactive). In the case of `COc1ccc(CN2CC(C(=O)NCCN3CCN(c4ccccc4F)CC3)CC2=O)cc1` (configuration not stated), the inhibition is reported as -6.5% (inactive). With `COc1ccccc1Nc1nc(N)nc(CN(C)C2CCCCC2)n1` the inhibition was -23.9% (inactive). In the case of `COc1cc2c(cc1OC)C(c1ccc(C)o1)CC(=O)N2` (configuration not stated), the inhibition is reported as -11% (inactive). In the case of `CCCCCCC(=O)Nc1nc(C)c(-c2csc(Nc3cccc(OC)c3)n2)s1`, the inhibition is reported as -4.8% (inactive). In the case of `Cc1nn(-c2ccccc2)c2sc(C(=O)N(Cc3ccco3)C(C)C(=O)NC(C)(C)C)cc12` (configuration not stated), the inhibition is reported as 33.9% (inactive). With `O=C(NN1C(=O)C2C3C=CC(C4CC34)C2C1=O)c1ccc(Cl)cc1` (configuration not stated) the inhibition was 1.3% (inactive). With `CCc1ccc(N2CC(C(=O)NC3=NCCS3)CC2=O)cc1` (configuration not stated) the inhibition was -1.1% (inactive). In the case of `CN(C)CCCNc1c2c(c(C#N)c3nc4ccccc4n13)CCC2`, the inhibition is reported as 0% (inactive). In the case of `Clc1ccccc1-c1cc(COc2ccc3ccccc3c2)no1`, the inhibition is reported as 3.1% (inactive). With `C=CCSc1nc2ccccc2[nH]1` the inhibition was 66% (active). With `CCCC(=O)Nc1ccc(Cl)c(NC(=O)c2ccc(Br)o2)c1` the inhibition was 12.5% (inactive). For `CC(=O)N1C(=O)C2(Nc3ccccc3N2)c2ccccc21`, the inhibition was -7.6% (inactive). For `COCCn1nnnc1C(c1ccccc1Cl)N1CCN(c2ccccc2OC)CC1` (configuration not stated), the inhibition was 54% (active). In the case of `COc1ccc(C(=O)NN(C)c2nc(-c3ccccc3)cc(C)c2S(C)(=O)=O)cc1`, the inhibition is reported as 10.6% (inactive). `CN1CCN(c2nc3c(c(=O)[nH]c(=O)n3C)n2Cc2cccc3ccccc23)CC1` was tested, and the inhibition was 1.2% (inactive). With `O=C(Nc1ccc(Cl)cn1)c1cnn2cccnc12` the inhibition was 0.1% (inactive). In the case of `CC(=O)N1CCN(c2cccc(C)c2C)CC1`, the inhibition is reported as -2.5% (inactive). In the case of `CC(C)=C(NC(=O)c1ccco1)C(=O)NCCc1nc2ccccc2[nH]1`, the inhibition is reported as -12.2% (inactive). In the case of `COc1ccc(CCNC(=O)CN2CCC(n3nnc4cc(F)ccc43)CC2)cc1OC`, the inhibition is reported as 22.7% (inactive). With `COc1ccc(-c2cc(C(F)(F)F)nc(NCc3cccnc3)n2)cc1` the inhibition was 73.4% (active). `COc1ccc(-n2nnnc2SCC(=O)Nc2ccccc2)cc1` was tested, and the inhibition was 48.1% (inactive). With `CCOC(=O)c1c(C)[nH]c(C)c1C(=O)CSc1nc(N)cc(N)n1` the inhibition was 17.6% (inactive). For `O=c1c2ccccc2c(-c2ccc(Br)cc2)nn1Cc1ccccc1`, the inhibition was 33% (inactive). `Cc1ccccc1-c1nc(CS(=O)(=O)CC(=O)N2CCc3ccccc3C2)c(C)o1` was tested, and the inhibition was 69.4% (active). For `Cc1cccc2cc(CN(Cc3nnnn3Cc3ccccc3)C3CCCC3)c(=O)[nH]c12`, the inhibition was 94.6% (active). `CCc1ccc2oc(=O)cc(CN3CCCCC3C)c2c1` (configuration not stated) was tested, and the inhibition was 92.7% (active). In the case of `O=C(Nc1nccs1)C1CCCN1S(=O)(=O)c1cccc2cccnc12` (configuration not stated), the inhibition is reported as 54.2% (active). In the case of `CCOc1ccc(C(=O)NC2CCN(S(=O)(=O)CC)CC2)cc1`, the inhibition is reported as 9.1% (inactive). In the case of `COc1ccc2c(c1)C(C)=CC(C)(C)N2C(=O)CNCc1ccc2c(c1)OCO2`, the inhibition is reported as 84.8% (active). `CCOC(=O)c1csc(NC(=O)c2ccc(S(=O)(=O)N3CCCC3)cc2)n1` was tested, and the inhibition was -7% (inactive). `Cn1c(=O)[nH]c(=O)c2c1nc(N1CCN(CCO)CC1)n2CCSc1nc2ccccc2s1` was tested, and the inhibition was -15.3% (inactive). With `N#Cc1ccc(OCCN2C(=O)NC3(CCSC3)C2=O)cc1` (configuration not stated) the inhibition was -8.7% (inactive). In the case of `CS(=O)(=O)NCc1ccc(C(=O)NCc2ccccc2)cc1`, the inhibition is reported as -8.4% (inactive). `COc1cccc(-c2cnc(OC(C)(C)C)nc2OC(C)(C)C)c1` was tested, and the inhibition was 9.2% (inactive). In the case of `CCOC(=O)c1nnn(-c2nc(OC)nc(N(C)C)n2)c1-c1ccccc1`, the inhibition is reported as 27.7% (inactive). In the case of `CCOC(=O)C1CCCN(C(=O)CN(c2ccc(OC)cc2)S(=O)(=O)c2c(C)noc2C)C1` (configuration not stated), the inhibition is reported as 12.3% (inactive). In the case of `O=C(Cn1nc(Cc2cccnc2)c2ccccc2c1=O)NCC1COc2ccccc2O1` (configuration not stated), the inhibition is reported as 36.1% (inactive). For `O=C(Nc1cc2ccccc2oc1=O)C1CCCCC1`, the inhibition was 0.3% (inactive). `OC(COc1cccc(OCC(O)CN2CCCC2)c1)CN1CCCC1` (configuration not stated) was tested, and the inhibition was 0.1% (inactive). For `CCCCCn1c(SCCC(C)C)nc2c1c(=O)[nH]c(=O)n2C`, the inhibition was 8.6% (inactive). In the case of `COC(=O)CNC(=O)c1ccc2c(c1)S(=O)(=O)c1ccccc1C2=O`, the inhibition is reported as -4.3% (inactive). In the case of `CCc1cccc2c(C=C(C#N)C#N)cn(CC(=O)N3CCCCC3)c12`, the inhibition is reported as -0.7% (inactive). `CCOc1cc(S(=O)(=O)NCc2ccc3c(c2)OCO3)ccc1F` was tested, and the inhibition was 91.8% (active). `Cn1cc(S(=O)(=O)N2CCN(c3ccc(F)cc3)CC2)c(=O)n(C)c1=O` was tested, and the inhibition was 26.4% (inactive). `Cc1ccc(S(=O)(=O)N2CCCC2CO)cc1` (configuration not stated) was tested, and the inhibition was 18.4% (inactive). In the case of `Cc1ccc(-n2c(=O)cc(N3CCN(Cc4ccccc4)CC3)[nH]c2=O)cc1`, the inhibition is reported as 1.5% (inactive). With `NC(=NC(=O)c1ccccc1)C1=C(O)CCC1=O` the inhibition was -8% (inactive). With `O=C(Nc1ccccc1)N(Cc1cccnc1)Cc1ccco1` the inhibition was 76.4% (active). With `Cc1nc2ccc(C(=O)O)cc2[nH]1` the inhibition was -2.4% (inactive). In the case of `Cc1ccc(Oc2ccc3c(c2)C(=O)N(c2cccc4cccnc24)C3=O)cc1`, the inhibition is reported as -1.5% (inactive). With `O=C(C(Cc1ccccc1)n1cccc1)N1CCN(C2CCCCC2)CC1` (configuration not stated) the inhibition was 98.1% (active). With `CC(=O)Nc1cccc(NC(=O)c2c(-c3ccccc3)noc2C)c1` the inhibition was 67.3% (active). For `Cc1nc(C)c(C(=O)Nc2cccc(C)c2C)o1`, the inhibition was -14.2% (inactive). With `COc1ccc(S(=O)(=O)N2CCCCC2)cc1Br` the inhibition was 92% (active). With `O=C(Nc1nc(-c2ccc3c(c2)OCO3)cs1)c1ccncc1` the inhibition was 63.2% (active). With `CCOC(=O)N1CCN(C(=O)C2CCN(S(C)(=O)=O)CC2)CC1` the inhibition was -15% (inactive). `CC(C)N1C(=O)C2C(C(=O)NC3CCCCC3)C3C=CC2(O3)C1C(=O)NC1CCCC1` (configuration not stated) was tested, and the inhibition was 6.6% (inactive). In the case of `CSc1nc(C)nc2c1c(=O)n(C)c(=O)n2C`, the inhibition is reported as -8.7% (inactive). For `Cc1ccc2cccc(O)c2[n+]1[O-]`, the inhibition was 1.9% (inactive). `Cc1sc2c(c1C)c(=O)n(-c1ccccc1)c1nncn21` was tested, and the inhibition was -7.8% (inactive). With `CCN(c1ccccc1)S(=O)(=O)c1ccc(NC(=O)C(C)(C)C)cc1` the inhibition was 9.3% (inactive). In the case of `Cn1c(=O)c2c(nc(SCC(=O)Nc3ccccc3N3CCCCC3)n2C)n(C)c1=O`, the inhibition is reported as 86.6% (active). `Cc1noc(C)c1C(=O)N1CCOCC1` was tested, and the inhibition was -2.1% (inactive). `Cc1nc2nc(COc3ccccc3)[nH]n2c(=O)c1C` was tested, and the inhibition was -11.1% (inactive). `O=[n+]1c2c(n([O-])c3cc(Br)ccc31)CCC2` was tested, and the inhibition was 21% (inactive). With `c1ccc(CSc2nnc(-c3ccco3)c(-c3ccco3)n2)cc1` the inhibition was 44.4% (inactive). In the case of `C[C@H](NC(=O)OC(C)(C)C)c1nnc(SCC(=O)Nc2ccc(Br)cc2)o1`, the inhibition is reported as 62.5% (active). With `CCC(=O)Nc1ccc(C(=O)Nc2cc(C)on2)cc1` the inhibition was 14.7% (inactive). With `Cc1ccccc1OCC(=O)Nc1ccc(N2CCN(C(=O)C(C)C)CC2)c(Cl)c1` the inhibition was 42.7% (inactive). In the case of `O=C(Cc1ccc2c(c1)CCCC2)Nc1ccccc1Cl`, the inhibition is reported as 27.1% (inactive). With `CCCCC(=O)Nc1cc(C)c2c(=O)oc3ccccc3c2n1` the inhibition was 16.3% (inactive). `CCOc1ncccc1C(=O)OCc1cn2cc(Cl)ccc2n1` was tested, and the inhibition was 62.6% (active). For `Cc1ccc(S(=O)(=O)N2CCN(S(=O)(=O)N3CCOCC3)CC2)cc1`, the inhibition was 7.3% (inactive). For `COc1cc(OC)c(NC(=O)c2ccc(Br)o2)cc1Cl`, the inhibition was 79.4% (active). With `O=C1c2cccc3cccc(c23)N1CN1CCN(c2ccccn2)CC1` the inhibition was 1.9% (inactive). `COc1ccc(OCC(=O)N2CCN(C(=O)COc3ccccc3)CC2)cc1` was tested, and the inhibition was 19.3% (inactive). With `CCOC(=O)c1sc(NC(=O)CCN2CCOCC2)c(C(=O)OCC)c1C` the inhibition was 35.2% (inactive). `CCC(=O)c1ccc(OCC(O)CN2CC(C)OC(C)C2)cc1` (configuration not stated) was tested, and the inhibition was 39.4% (inactive). For `COc1ccc(C)cc1N(C)C(=O)c1coc(=O)c2ccccc12`, the inhibition was 15.5% (inactive).
